High-throughput results deposited in PubChem by National Center for Advancing Translational Sciences (NCATS).
Hits are enriched below; roughly 11% of the tested compounds scored in any of these assays.
AmpC detergent: qHTS Inhibitors of AmpC Beta-Lactamase (assay with detergent) | AmpC hydrolysis of nitrocefin, absorbance 480 nm, 0.01% Triton | P00811 | 370,000 compounds, 0.041% hits | Potency, µM (series often up to 114 µM), actives largely listed as inhibitors; also: nearly all actives have a fitted effect of over 25% in size
Target sequence (P00811 whole entry, looked up): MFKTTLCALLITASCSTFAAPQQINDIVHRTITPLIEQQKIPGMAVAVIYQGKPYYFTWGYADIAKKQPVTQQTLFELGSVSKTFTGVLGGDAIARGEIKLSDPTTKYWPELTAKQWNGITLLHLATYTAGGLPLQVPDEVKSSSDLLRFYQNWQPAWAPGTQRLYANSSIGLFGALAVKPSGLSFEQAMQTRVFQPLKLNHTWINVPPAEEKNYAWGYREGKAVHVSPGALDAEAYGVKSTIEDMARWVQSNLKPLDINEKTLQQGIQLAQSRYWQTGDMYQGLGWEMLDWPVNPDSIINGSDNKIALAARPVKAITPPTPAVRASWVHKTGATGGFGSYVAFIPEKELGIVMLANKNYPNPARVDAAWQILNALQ
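AmpC (5.3 nM in the dispensed reagent) in 20 mM phosphate pH 7.0 with 0.01% (detergent screen) or 0.0001% Triton X-100 was preincubated with compounds for 15 min at room temperature. Nitrocefin was then added from an 800 uM solution, and hydrolysis was followed at 480 nm.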
Pf growth 96h: Primary qHTS for delayed death inhibitors of the malarial parasite plastid, 96 hour incubation. Potency, µM (titrated, usually from 28.7 µM), hits mostly inhibitors. P. falciparum luciferase reporter growth, 96 h. AID 504834, 2011. 320,000 compounds, 6.9% hits
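96 h incubation, 37 C, 5% CO2, of luciferase-reporter P. falciparum-infected RBCs (2% hematocrit, 0.05% parasitemia final) with test compounds; endpoint luminescence.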
HCV inh: qHTS Assay for Inhibitors of Hepatitis C Virus (HCV); Huh7.5.1 HCVcc-Cre infection, luciferase reporter, 44 h; Potency, µM (top dose mostly 41.8 µM), usual class: inhibitors; 340,000 compounds, 3.4% hits
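Luciferase read-out (15 sec integration) after a 15 min room-temperature substrate step quantifies HCVcc-Cre infection. Cells, 1,000 per well, had compound added 4 h post-plating, then virus at ~0.5 moi, and were cultured 44 h.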
AmpC inh no detg: qHTS Inhibitors of AmpC Beta-Lactamase (assay without detergent). Potency, µM (doses to about 57.1 µM), hits mostly inhibitors. 330,000 compounds, 0.52% hits. P00811. AmpC nitrocefin hydrolysis, absorbance 480 nm, 0.0001% Triton; also: nearly all actives have a fitted effect of over 20% in size
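20 mM phosphate pH 7.0 + 0.01% (detergent screen) or 0.0001% Triton X-100; 5.3 nM AmpC reagent; cpd preinc 15 min RT; nitrocefin (800 uM stock) to start; A480 q20 s × 4 min; Activity was normalised to no-enzyme and no-compound control wells.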
Pf growth 48h: Primary qHTS for delayed death inhibitors of the malarial parasite plastid, 48 hour incubation. P. falciparum luciferase growth in erythrocytes, 48 h. AID 504832, 2011. 310,000 compounds, 5.9% hits. Potency, µM (top dose mostly 28.7 µM), actives largely listed as inhibitors
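Read-out is firefly luciferase luminescence from an integrated reporter in P. falciparum, so falling signal marks reduced parasite growth. Infected erythrocytes were at 2% hematocrit and 0.1% parasitemia (final) in Albumax-supplemented RPMI 1640.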
AMA1-RON2 inh: qHTS for Inhibitors of AMA1-RON; Towards Development of Antimalarial Drug Lead: Primary Screen; Plasmodium falciparum AMA1 (3D7) - RON2 peptide interaction; AlphaScreen AMA1-biotinylated RON2 peptide binding; Potency, µM (titrated, usually from 58.2 µM), actives largely listed as inhibitors; 360,000 compounds, 0.2% hits; also: nearly all actives have a fitted effect of over 45% in size
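AMA1 (3D7) with his tag at 25 nM final met compounds first, then biotinylated RON2 peptide at 25 nM; detection used donor plus acceptor beads, 10 µg/mL apiece, read by AlphaScreen after 30 min at room temperature.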
Large screens that a line does not name were inactive. Calls follow the shape of the dose curve; as a rule, active = well fitted curve in the direction sought with a large enough effect; inconclusive = small, poorly fitted or top-dose-only effect, or another doubt; inactive = no such curve, though single readings can be large; an effect the other way counts as inactive or inconclusive.

CCNc1nc(OC)nc(Oc2ccc(C(=O)OC)cc2)n1	Pf growth 48h inconclusive (no result: Pf growth 96h)
CCCn1c(CC)nc([N+](=O)[O-])c1Sc1ccc(C)cc1	Pf growth 96h 10.4µM, Pf growth 48h inconclusive
COc1cccc(NC(=O)/C(C#N)=C/c2c(C)n(Cc3ccccc3)c3ccccc23)c1	none (no result: Pf growth 96h, HCV inh, AmpC inh no detg, Pf growth 48h, AMA1-RON2 inh)
CCCc1c(C(=O)N/N=C/c2c[nH]c3ccccc23)nnn1-c1nonc1N	none (no result: AmpC detergent, Pf growth 96h, HCV inh, AmpC inh no detg, Pf growth 48h)
COc1ccc2cc(CNc3ccc(C)cc3)c(=O)n(CC(=O)Nc3ccc(C)cc3Cl)c2c1	none (no result: Pf growth 96h, HCV inh, AmpC inh no detg, Pf growth 48h, AMA1-RON2 inh)
CC1CC(O)CC(C)(C)C1 (centres undefined)	none (no result: AmpC detergent, HCV inh, AmpC inh no detg, AMA1-RON2 inh)
C=C[C@@H]1C[C@@]1(C)[C@@H](NP(=O)(c1ccccc1)c1ccccc1)c1ccccc1	Pf growth 96h inconclusive, Pf growth 48h inconclusive
CCC(=O)N1CCN(c2ccc(Cl)cc2NC(=O)Cc2ccc(Cl)cc2)CC1	Pf growth 96h 13.1µM (no result: HCV inh, Pf growth 48h)
C/C(CC(=O)Nc1ccc(N(C)C)cc1)=N\NC(=O)C(=O)NCc1ccccc1	Pf growth 96h 4.65µM
N#C/C(=C/c1cccs1)c1ccccn1	HCV inh inconclusive
CCOC(=O)C1CCN(C(c2ccc(C)cc2)c2sc3nc(-c4ccco4)nn3c2O)CC1 (centres undefined)	none (no result: Pf growth 96h, HCV inh, AmpC inh no detg, Pf growth 48h, AMA1-RON2 inh)
COc1ccc(CCNc2cc(C)nc3c(-c4ccccc4)c(C)nn23)cc1OC	Pf growth 96h inconclusive, HCV inh 11.2µM, Pf growth 48h inconclusive
CC(C)c1ccc(C2c3[nH]c4ccccc4c3C[C@H]3C(=O)N(c4ccccc4C(=O)N4CCC[C@@H]4C(=O)O)C(=O)N23)cc1 (some centres undefined)	Pf growth 96h 8.3µM, Pf growth 48h 9.3µM
CCO[C@@H]1OC(C(=O)N2CCN(Cc3ccccc3)CC2)=C[C@H](c2csc3ccccc23)[C@H]1CCCO	Pf growth 96h 6.6µM, HCV inh inconclusive, Pf growth 48h inconclusive
Cc1oc(-c2ccccc2F)nc1CS(=O)(=O)CC(=O)N1CCN(c2ccc(Cl)cc2)CC1	none (no result: Pf growth 96h, HCV inh, AmpC inh no detg, Pf growth 48h, AMA1-RON2 inh)
O=C(Nc1ccccc1N1CCCC1)c1ccc(Br)o1	HCV inh inconclusive
COc1ccc(S(=O)(=O)Nc2cc3c(cc2NCc2ccccc2)n(C)c(=O)n3C)cc1OC	none (no result: Pf growth 96h, HCV inh, AmpC inh no detg, Pf growth 48h, AMA1-RON2 inh)
COC(=O)c1ccc(Oc2nc(Nc3ccccc3)nc(N(C)C)n2)cc1	HCV inh 11.2µM, Pf growth 48h inconclusive
COc1ccc(-c2cc(C)no2)cc1S(=O)(=O)NCc1cccs1	none (no result: Pf growth 96h, HCV inh, AmpC inh no detg, Pf growth 48h, AMA1-RON2 inh)
Cc1nn(S(=O)(=O)c2cccs2)c(C)c1Sc1ccccc1	AmpC detergent inconclusive, Pf growth 96h inconclusive (no result: HCV inh, AMA1-RON2 inh)
COc1ccc(N(CC(=O)Nc2ccc3c(c2)OCCO3)S(=O)(=O)c2cccnc2)cc1	Pf growth 96h inconclusive, HCV inh inconclusive, AmpC inh no detg 40µM
O=c1c(S(=O)(=O)c2cccc(Cl)c2)cn(Cc2ccccc2)c2cc(N3CCOCC3)c(F)cc12	none (no result: Pf growth 96h, HCV inh, AmpC inh no detg, Pf growth 48h, AMA1-RON2 inh)
CCCN(CCC)CCCNC(=O)c1ccc2c(c1)N(CC)C(=O)c1ccccc1S2=O (centres undefined)	Pf growth 48h inconclusive (no result: Pf growth 96h)
CC(NC(=O)NC(=O)c1cccc([N+](=O)[O-])c1)C1CC1 (centres undefined)	Pf growth 48h 10.4µM
CC(=O)N1CCN(c2ccc(NC(=O)c3ccc([N+](=O)[O-])o3)cc2Cl)CC1	Pf growth 96h 5.22µM, HCV inh inconclusive, Pf growth 48h inconclusive
O=C(Cn1c(=O)oc2cc(S(=O)(=O)N3CCCCCC3)ccc21)Nc1ccc(F)cc1F	none (no result: Pf growth 96h, HCV inh, AmpC inh no detg, Pf growth 48h, AMA1-RON2 inh)
Cc1cccc(N2CCN(C(=O)C3CC(=O)N(c4ccc5c(c4)OCCO5)C3)CC2C)c1 (centres undefined)	HCV inh 11µM
CCOc1ccc(C(=O)NCC2CCN(CC3CCCCC3)CC2)cc1	AmpC detergent inconclusive, Pf growth 96h 5.86µM
CCCc1nc2c(=O)n(C)c(=O)nc-2n(C)n1	HCV inh 2.5µM, Pf growth 48h 5.2µM
